Source: the supplement of paper PMC10849652
Targets with a hit are over-represented here; the source holds about 7,900 in all. About 0.6% of all pairs of compound and target were hits. Unmarked numbers belong to inactive results.

Experiments:
Test in all cases: log2 fold change, soluble protein after heating vs DMSO (PISA); higher = thermal stabilisation; K562 cells, 10 uM, 30 min; active = over 0.2 and 3.5 SD of the protein, either way, in both replicates (recomputed)
[1] = compound: CC1=C(C=C(C=C1)NC(=O)C2=CC(=CC=C2)C(C)(C)C#N)NC3=CC4=C(C=C3)N=CN(C4=O)C
Method in brief: (§1)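 Thermal stability values are relative to control samples and come from duplicates. They are expressed as log2 fold changes. For measurement, K562 cells (2×10^6 cells/mL) received 10 μM compound for 30 min, and aliquots were heated for 3 min over 48°C-58°C, pooled, and extracted at 4°C in PBS with 0.5% NP-40. Soluble protein, the supernatant after 21,000xg for 90 min, was quantified by TMTpro 16plex LC-MS/MS with equalised channel sums.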

[2] = compound: CC1=C(C=C(C=C1)NC(=O)C2=CC(=CC=C2)N(C)C)NC(=O)C3=CC=C(C=C3)O
Method in brief: as §1

[3] = compound: CC1=CC=C(C=C1)SC2=C3C=C(SC3=CN=C2)C(=O)N
Method in brief: as §1

[4] = compound: CC1=NC(=CC=C1)C2=C(N=C(N2)C(C)(C)C)C3=CC4=NC=CN=C4C=C3
Method in brief: as §1

Nexturastat A = compound: CCCCN(Cc1ccc(C(=O)NO)cc1)C(=O)Nc1ccccc1 [Nexturastat A]
Method in brief: as §1

vemurafenib = compound: CCCS(=O)(=O)Nc1ccc(F)c(C(=O)c2c[nH]c3ncc(-c4ccc(Cl)cc4)cc23)c1F [vemurafenib]
Method in brief: as §1

[5] = compound: CCCS(=O)(=O)Nc1ccc(F)c(C(=O)c2c[nH]c3ncc(Cl)cc23)c1F
Method in brief: as §1

[6] = compound: CCCc1cc(C)[nH]c(=O)c1CNC(=O)c1cc(-c2ccnc(N3CCN(C)CC3)c2)cc2c1cnn2C(C)C
Method in brief: as §1

givinostat = compound: CCN(CC)Cc1ccc2cc(COC(=O)Nc3ccc(C(=O)NO)cc3)ccc2c1 [givinostat]
Method in brief: as §1

barasertib = compound: CCN(CCCOc1ccc2c(Nc3cc(CC(=O)Nc4cccc(F)c4)[nH]n3)ncnc2c1)CCOP(=O)(O)O [barasertib]
Method in brief: as §1

[7] = compound: CC[C@@H]1C(=O)N(C)c2cnc(Nc3ccc(C(=O)NC4CCN(C)CC4)cc3OC)nc2N1C1CCCC1
Method in brief: as §1

volasertib = compound: CC[C@@H]1C(=O)N(C)c2cnc(Nc3ccc(C(=O)N[C@H]4CC[C@H](N5CCN(CC6CC6)CC5)CC4)cc3OC)nc2N1C(C)C [volasertib]
Method in brief: as §1

[8] = compound: CC[C@H](C)N1C=C(C2=C(C=C(C=C21)C3=CN=C(C=C3)N4CCNCC4)C(=O)NCC5=C(C=C(NC5=O)C)C)C
Method in brief: as §1

epoxomicin = compound: CC[C@H](C)[C@@H](C(=O)N[C@@H]([C@@H](C)O)C(=O)N[C@@H](CC(C)C)C(=O)[C@]1(CO1)C)NC(=O)[C@H]([C@@H](C)CC)N(C)C(=O)C [epoxomicin]
Method in brief: as §1

[9] = compound: CCn1c(C(=O)N(C2CC2)C2CC2)cc2c3c(ncn3C)c(Nc3cc(C)n(C)n3)nc21
Method in brief: as §1

[10] = compound: CCn1cc(-c2ccnc3[nH]c(-c4cccc(CN(C)C)c4)cc23)c(-c2ccc(NC(=O)N(C)C)cc2)n1
Method in brief: as §1

[11] = compound: CN(C)CC(=O)Nc1ccc2[nH]c(=O)c3ccccc3c2c1
Method in brief: as §1

rosiglitazone = compound: CN(CCOC1=CC=C(C=C1)C[C@H]2C(=O)NC(=O)S2)C3=CC=CC=N3 (racemic) [rosiglitazone]
Method in brief: as §1

[12] = compound: CN1C2=C(C3=C1C(=O)N(N=C3)CC4=CC(=CC=C4)N)SC(=C2)S(=O)C
Method in brief: as §1

[13] = compound: CN1CCC(CNc2ccc3ncc(-c4cccc(OC(F)(F)F)c4)n3n2)CC1
Method in brief: as §1

Sequence of UniProt O75439 (O75439 whole entry, looked up): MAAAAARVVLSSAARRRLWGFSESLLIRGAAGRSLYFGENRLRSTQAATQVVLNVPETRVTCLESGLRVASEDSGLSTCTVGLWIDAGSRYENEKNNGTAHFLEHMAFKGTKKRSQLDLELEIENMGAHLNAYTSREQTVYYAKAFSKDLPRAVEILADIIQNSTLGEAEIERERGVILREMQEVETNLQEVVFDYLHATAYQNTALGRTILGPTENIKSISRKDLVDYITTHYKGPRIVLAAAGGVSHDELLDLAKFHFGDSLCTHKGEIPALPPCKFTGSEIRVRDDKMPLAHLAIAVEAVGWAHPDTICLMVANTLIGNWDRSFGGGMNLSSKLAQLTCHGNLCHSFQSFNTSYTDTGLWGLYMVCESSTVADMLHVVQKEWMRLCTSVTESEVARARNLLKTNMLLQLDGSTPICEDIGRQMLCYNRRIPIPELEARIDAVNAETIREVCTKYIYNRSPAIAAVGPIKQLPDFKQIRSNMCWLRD
Sequence of UniProt P29590 (P29590 whole entry, looked up): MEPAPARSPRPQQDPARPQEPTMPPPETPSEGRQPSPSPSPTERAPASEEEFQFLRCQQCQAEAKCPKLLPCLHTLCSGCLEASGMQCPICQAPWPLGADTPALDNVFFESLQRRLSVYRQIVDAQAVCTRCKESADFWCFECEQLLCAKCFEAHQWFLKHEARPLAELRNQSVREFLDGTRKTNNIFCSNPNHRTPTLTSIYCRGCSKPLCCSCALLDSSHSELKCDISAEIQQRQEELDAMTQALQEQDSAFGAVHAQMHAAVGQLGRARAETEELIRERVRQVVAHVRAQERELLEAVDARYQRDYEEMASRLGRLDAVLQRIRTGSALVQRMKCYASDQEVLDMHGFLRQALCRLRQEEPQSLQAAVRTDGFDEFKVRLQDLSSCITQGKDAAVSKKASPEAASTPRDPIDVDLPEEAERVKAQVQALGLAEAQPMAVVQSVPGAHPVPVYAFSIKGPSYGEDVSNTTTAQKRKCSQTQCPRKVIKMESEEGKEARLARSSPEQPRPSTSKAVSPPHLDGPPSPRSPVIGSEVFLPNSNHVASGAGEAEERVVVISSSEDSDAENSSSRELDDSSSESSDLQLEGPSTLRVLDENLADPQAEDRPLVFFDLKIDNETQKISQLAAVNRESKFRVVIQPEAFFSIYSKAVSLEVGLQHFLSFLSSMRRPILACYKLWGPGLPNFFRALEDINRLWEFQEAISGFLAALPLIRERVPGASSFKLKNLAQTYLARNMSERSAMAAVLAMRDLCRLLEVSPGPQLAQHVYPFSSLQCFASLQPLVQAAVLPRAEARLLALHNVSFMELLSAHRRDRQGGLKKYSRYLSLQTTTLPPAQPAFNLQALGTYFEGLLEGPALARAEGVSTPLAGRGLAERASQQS
Sequence of UniProt Q16401 (Q16401 whole entry, looked up): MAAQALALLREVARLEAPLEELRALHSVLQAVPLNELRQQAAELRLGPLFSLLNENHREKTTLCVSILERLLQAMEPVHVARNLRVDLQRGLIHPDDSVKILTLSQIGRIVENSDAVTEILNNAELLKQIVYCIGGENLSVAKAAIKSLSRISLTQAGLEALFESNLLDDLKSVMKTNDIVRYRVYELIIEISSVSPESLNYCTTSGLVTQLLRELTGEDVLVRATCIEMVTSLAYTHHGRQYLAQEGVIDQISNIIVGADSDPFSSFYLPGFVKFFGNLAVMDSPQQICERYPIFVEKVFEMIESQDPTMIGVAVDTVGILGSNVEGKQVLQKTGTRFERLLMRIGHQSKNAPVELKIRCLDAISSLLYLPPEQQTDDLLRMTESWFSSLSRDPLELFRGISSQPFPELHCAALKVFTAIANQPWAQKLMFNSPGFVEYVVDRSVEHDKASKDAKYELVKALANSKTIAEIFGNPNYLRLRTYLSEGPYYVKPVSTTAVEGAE
Sequence of UniProt Q8TBX8 (Q8TBX8 whole entry, looked up): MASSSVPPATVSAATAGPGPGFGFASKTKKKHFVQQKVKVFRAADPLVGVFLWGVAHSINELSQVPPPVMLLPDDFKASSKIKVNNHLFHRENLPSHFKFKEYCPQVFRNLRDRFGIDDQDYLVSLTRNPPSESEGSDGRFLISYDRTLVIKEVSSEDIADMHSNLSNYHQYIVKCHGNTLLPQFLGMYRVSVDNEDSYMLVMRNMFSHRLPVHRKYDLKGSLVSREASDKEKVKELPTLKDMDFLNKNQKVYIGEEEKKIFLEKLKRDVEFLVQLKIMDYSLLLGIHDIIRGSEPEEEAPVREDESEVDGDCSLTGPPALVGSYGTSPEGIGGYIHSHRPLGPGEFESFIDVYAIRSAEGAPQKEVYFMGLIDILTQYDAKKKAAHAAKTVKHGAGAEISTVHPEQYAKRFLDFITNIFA
Sequence of UniProt O15530 (O15530 whole entry, looked up): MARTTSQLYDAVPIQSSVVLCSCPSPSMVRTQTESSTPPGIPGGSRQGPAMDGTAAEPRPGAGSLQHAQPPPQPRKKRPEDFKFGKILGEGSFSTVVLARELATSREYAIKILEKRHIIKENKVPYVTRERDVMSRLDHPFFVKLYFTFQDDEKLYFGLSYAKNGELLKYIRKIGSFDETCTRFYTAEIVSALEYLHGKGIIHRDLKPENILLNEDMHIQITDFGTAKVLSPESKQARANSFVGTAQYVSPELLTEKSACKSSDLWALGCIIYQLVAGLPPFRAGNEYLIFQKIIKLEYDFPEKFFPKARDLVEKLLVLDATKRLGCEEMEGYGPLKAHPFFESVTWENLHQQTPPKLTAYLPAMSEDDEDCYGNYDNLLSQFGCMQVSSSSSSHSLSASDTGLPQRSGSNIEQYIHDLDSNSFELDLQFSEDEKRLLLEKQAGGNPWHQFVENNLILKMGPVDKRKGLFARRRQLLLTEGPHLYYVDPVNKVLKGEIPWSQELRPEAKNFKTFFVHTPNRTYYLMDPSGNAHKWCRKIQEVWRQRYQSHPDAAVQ
Sequence of UniProt P50336 (P50336 whole entry, looked up): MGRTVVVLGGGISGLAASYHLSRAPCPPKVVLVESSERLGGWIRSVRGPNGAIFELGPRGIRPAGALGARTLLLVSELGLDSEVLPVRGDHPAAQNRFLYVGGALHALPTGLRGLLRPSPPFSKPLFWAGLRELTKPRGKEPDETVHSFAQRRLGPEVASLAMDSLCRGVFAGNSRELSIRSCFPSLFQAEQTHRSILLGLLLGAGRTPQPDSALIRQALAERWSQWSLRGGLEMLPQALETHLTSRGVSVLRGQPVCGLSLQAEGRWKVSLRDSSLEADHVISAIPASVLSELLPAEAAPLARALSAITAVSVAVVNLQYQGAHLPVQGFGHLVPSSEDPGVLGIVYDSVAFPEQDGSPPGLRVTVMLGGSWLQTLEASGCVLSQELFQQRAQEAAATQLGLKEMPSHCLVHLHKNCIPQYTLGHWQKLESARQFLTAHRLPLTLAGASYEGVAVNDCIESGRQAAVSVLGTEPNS
Sequence of UniProt P09884 (P09884 whole entry, looked up): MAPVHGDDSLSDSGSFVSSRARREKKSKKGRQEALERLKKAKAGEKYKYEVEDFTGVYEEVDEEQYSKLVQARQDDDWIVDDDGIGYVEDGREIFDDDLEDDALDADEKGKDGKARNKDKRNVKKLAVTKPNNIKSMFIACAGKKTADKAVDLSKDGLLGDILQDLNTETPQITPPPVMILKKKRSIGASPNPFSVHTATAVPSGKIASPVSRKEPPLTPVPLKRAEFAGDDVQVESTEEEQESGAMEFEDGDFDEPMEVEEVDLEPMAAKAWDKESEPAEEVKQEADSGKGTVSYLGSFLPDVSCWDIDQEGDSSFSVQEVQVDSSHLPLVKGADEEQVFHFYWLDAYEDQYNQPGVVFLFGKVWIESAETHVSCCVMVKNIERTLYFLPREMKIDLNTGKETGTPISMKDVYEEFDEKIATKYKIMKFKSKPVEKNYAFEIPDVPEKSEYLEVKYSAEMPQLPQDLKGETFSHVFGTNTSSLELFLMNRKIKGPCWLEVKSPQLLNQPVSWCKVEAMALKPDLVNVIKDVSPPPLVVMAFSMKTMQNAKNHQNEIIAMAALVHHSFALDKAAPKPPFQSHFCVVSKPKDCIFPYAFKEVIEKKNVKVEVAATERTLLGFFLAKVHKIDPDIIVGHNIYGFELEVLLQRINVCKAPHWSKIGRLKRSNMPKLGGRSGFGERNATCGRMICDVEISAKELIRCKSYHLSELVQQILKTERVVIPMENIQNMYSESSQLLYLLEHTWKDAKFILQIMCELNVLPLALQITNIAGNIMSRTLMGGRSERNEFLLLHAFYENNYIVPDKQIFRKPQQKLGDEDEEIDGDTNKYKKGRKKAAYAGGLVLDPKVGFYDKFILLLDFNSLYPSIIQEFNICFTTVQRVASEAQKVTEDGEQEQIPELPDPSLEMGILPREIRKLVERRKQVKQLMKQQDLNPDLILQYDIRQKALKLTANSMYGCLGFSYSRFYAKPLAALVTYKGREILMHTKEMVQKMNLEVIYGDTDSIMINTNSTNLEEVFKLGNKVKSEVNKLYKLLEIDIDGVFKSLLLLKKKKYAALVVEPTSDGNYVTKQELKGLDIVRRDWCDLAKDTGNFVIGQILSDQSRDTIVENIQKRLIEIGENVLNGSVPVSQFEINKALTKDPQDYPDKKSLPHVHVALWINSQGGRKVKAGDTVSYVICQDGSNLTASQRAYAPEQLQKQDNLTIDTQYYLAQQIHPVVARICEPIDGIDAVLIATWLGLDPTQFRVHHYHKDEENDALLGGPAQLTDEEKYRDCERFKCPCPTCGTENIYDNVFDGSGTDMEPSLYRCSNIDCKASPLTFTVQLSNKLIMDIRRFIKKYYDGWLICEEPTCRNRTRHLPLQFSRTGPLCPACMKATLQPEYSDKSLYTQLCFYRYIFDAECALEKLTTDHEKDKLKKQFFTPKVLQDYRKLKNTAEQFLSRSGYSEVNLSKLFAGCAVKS
Sequence of UniProt Q9Y3C6 (Q9Y3C6 whole entry, looked up): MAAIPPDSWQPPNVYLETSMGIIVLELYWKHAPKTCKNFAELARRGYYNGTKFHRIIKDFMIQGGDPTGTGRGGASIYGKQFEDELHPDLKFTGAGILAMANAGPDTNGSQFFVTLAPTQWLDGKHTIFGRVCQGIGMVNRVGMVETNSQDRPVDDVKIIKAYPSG

Target | log2 fold change [1] | log2 fold change [2] | log2 fold change [3] | log2 fold change [4] | log2 fold change (Nexturastat A) | log2 fold change (vemurafenib) | log2 fold change [5] | log2 fold change [6] | log2 fold change (givinostat) | log2 fold change (barasertib) | log2 fold change [7] | log2 fold change (volasertib) | log2 fold change [8] | log2 fold change (epoxomicin) | log2 fold change [9] | log2 fold change [10] | log2 fold change [11] | log2 fold change (rosiglitazone) | log2 fold change [12] | log2 fold change [13]
PML (UniProt P29590) | -0.024 | -0.001 | -0.009 | -0.02 | -0.002 | -0.044 | 0.018 | -0.007 | -0.014 | 0.01 | -0.051 | -0.136 | 0.027 | -0.021 | -0.001 | -0.024 | -0.049 | 0.026 | 0.015 | -0.045
POLR2G (UniProt P62487) | 0.025 | -0.033 | 0.059 | 0.057 | -0.015 | -0.022 | 0.009 | -0.038 | -0.094 | -0.019 | 0.215 | 0.276 | -0.075 | 0.054 | 0.06 | -0.003 | 0.02 | -0.01 | 0.002 | 0.081
PIP4P2 (UniProt Q8N4L2) | 0.107 | -0.03 | -0.006 | -0.002 | -0.092 | -0.013 | 0.041 | -0.045 | -0.067 | 0 | -0.092 | -0.054 | -0.07 | -0.192 | 0.053 | 0.004 | -0.018 | 0.008 | -0.016 | -0.375 (active)
PPIL1 (UniProt Q9Y3C6) | -0.002 | 0.023 | 0 | -0.024 | 0.025 | -0.045 | 0.027 | -0.016 | -0.038 | 0.033 | 0.014 | -0.051 | 0.01 | -0.024 | -0.042 | 0.02 | -0.014 | 0.035 | 0.049 | 0.018
PMPCB (UniProt O75439) | 0.012 | -0.063 | -0.009 | 0.03 | -0.07 | 0.06 | -0.019 | -0.015 | -0.042 | 0.01 | 0.008 | 0.138 | 0.038 | 0.022 | -0.017 | -0.125 | 0.032 | 0.002 | -0.084 | 0.098
PEF1 (UniProt Q9UBV8) | -0.011 | -0.075 | 0.027 | 0.013 | 0.032 | 0.008 | 0.073 | -0.045 | 0.022 | 0.122 | -0.144 | -0.329 (active) | 0.035 | 0.101 | 0.045 | 0.002 | -0.061 | -0.022 | -0.005 | 0.048
PRPF4B (UniProt Q13523) | -0.024 | 0.018 | -0.079 | -0.082 | 0.158 | 0.052 | 0.03 | -0.098 | 0.082 | -0.05 | 0.025 | -0.17 | 0.027 | -0.174 | -0.005 | 0.104 | -0.049 | 0.011 | 0.081 | 0.019
POLA1 (UniProt P09884) | -0.001 | -0.029 | -0.003 | 0.052 | -0.064 | 0.064 | 0.053 | 0.024 | 0.093 | 0.098 | -0.048 | -0.466 (active) | 0.059 | 0.045 | -0.014 | -0.089 | 0.032 | 0.046 | -0.012 | -0.163
PSMC2 (UniProt P35998) | 0.011 | 0.02 | -0.012 | -0.069 | 0.011 | -0.014 | -0.041 | 0.036 | -0.032 | -0.053 | 0.042 | 0.169 | -0.019 | -0.324 (active) | 0.012 | 0.024 | -0.018 | -0.044 | 0.023 | 0.039
PISD (UniProt Q9UG56) | -0.015 | 0.002 | 0.013 | 0.085 | 0.022 | -0.068 | 0.049 | 0.009 | 0.024 | 0.026 | -0.136 | -0.117 | -0.017 | -0.002 | -0.029 | -0.076 | -0.113 | 0.027 | -0.036 | -0.192
PDPK1 (UniProt O15530) | -0.026 | -0.055 | 0.019 | -0.007 | -0.12 | 0.03 | 0.003 | -0.018 | 0.032 | 0.035 | -0.136 | -0.232 | 0.034 | 0.055 | -0.035 | -0.05 | 0.034 | 0.064 | -0.008 | -0.275
PSMD5 (UniProt Q16401) | -0.009 | -0.001 | 0.023 | 0.027 | -0.01 | 0.015 | 0.047 | 0.003 | -0.007 | 0.027 | -0.112 | -0.225 (active) | 0.013 | 0.027 | 0 | -0.026 | -0.011 | 0.012 | -0.043 | -0.038
PSMD8 (UniProt P48556) | 0.044 | 0.047 | -0.056 | -0.045 | 0.128 | -0.082 | -0.073 | 0.022 | -0.04 | -0.034 | 0.054 | 0.25 | -0.01 | -0.286 (active) | 0.022 | 0.039 | -0.037 | -0.048 | 0.035 | 0.016
PPOX (UniProt P50336) | 0.402 | -0.014 | 0.043 | 0.099 | -0.232 | 0.065 | 0.046 | 0.184 | -0.063 | 0 | -0.134 | -0.023 | -0.017 | -0.002 | 0.109 | -0.052 | 0.008 | 0.127 | -0.164 | -0.583 (active)
PGGHG (UniProt Q32M88) | 0.017 | -0.127 | 0.197 | -0.003 | 0 | -0.044 | -0.091 | -0.175 | -0.003 | 0.001 | 0.012 | 0.098 | 0.051 | 0.011 | -0.094 | -0.025 | 0.069 | 0.029 | -0.025 | -0.096
PIP4K2C (UniProt Q8TBX8) | -0.003 | -0.06 | 0.073 | 0.007 | -0.046 | -0.035 | 0 | -0.029 | -0.047 | -0.016 | 1.12 (active) | 1.19 (active) | -0.096 | -0.022 | 0.001 | 0.05 | -0.016 | 0.046 | 0.699 | 0.384
